Experimental data taken from publication PMC12820563, “FoxP3 forms a head-to-head dimer in vivo and stabilizes its multimerization on adjacent microsatellites”.
Over roughly 16,000 sequences, “rpm ratio (pull-down/input)” has its median near 0.5; the highest 2% begin near 5.5. What follows is part of a selection rich in the highest values, with near analogues and random picks from the rest.

Biological target: T1, MBP-FoxP3dN (Mus musculus, UniProt Q99JB6 188-423)
T1 sequence: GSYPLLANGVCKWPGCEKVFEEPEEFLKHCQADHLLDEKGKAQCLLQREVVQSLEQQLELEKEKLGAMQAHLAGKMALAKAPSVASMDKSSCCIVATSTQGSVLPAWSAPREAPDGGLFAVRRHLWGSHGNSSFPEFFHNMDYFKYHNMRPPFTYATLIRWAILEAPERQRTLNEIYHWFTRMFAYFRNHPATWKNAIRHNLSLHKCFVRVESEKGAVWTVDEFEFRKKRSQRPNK
Assay: PD-seq (MBP pull-down with sequencing); 20 mM Tris-HCl pH 7.5, 100 mM NaCl, 1.5 mM MgCl2, 0.4 uM protein, 0.1 uM dsDNA library, 30 min, room temperature, amylose pull-down; high values mean tight binding
Conditions: protein: recombinant; tags: His6-MBP; chain copies: 2; dsDNA, one strand shown
Summary of the method: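 Protein and DNA were mixed at 0.4 µM and 0.1 µM and held for 30 min at room temperature in Tris pH 7.5 buffer with NaCl and MgCl2; the protein was a His6-MBP-tagged, N-terminally truncated mouse FoxP3 or FoxP1 fragment from E. coli, and the DNA a Klenow-filled double-stranded degenerate library. Amylose resin captured the complexes, which were washed three times. Binding is read as reads-per-million enrichment of pull-down versus input after Illumina sequencing, with replicates pooled.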

In order of rising binding signal:
1. GATGATTGTTCTCCCAGCTGATGAATTACTTAACTCGAGTAAACAAATTTTCCTAATCTTTCTGTTCAAGCGCCATCTAC  0.277 RPM ratio (pull-down/input)
2. GATGATTGTTCTCCCAGCTGATGAATTTCAAGTTTCGAGTAAACAAATTTTCCTAATCTTTCTGTTCAAGCGCCATCTAC  0.283 RPM ratio (pull-down/input)
3. GATGATTGTTCTCCCAGCTGATGAATTTCCACGTTCGAGTAAACAAATTTTCCTAATCTTTCTGTTCAAGCGCCATCTAC  0.311 RPM ratio (pull-down/input)
4. GATGATTGTTCTCCCAGCTGATGAATTGGGAGATTCGAGTAAACAAATTTTCCTAATCTTTCTGTTCAAGCGCCATCTAC  0.372 RPM ratio (pull-down/input)
5. GATGATTGTTCTCCCAGCTGATGAATTCTAGCTGTCGAGTAAACAAATTTTCCTAATCTTTCTGTTCAAGCGCCATCTAC  0.392 RPM ratio (pull-down/input)
6. GATGATTGTTCTCCCAGCTGATGAATTTTACTCATCGAGTAAACAAATTTTCCTAATCTTTCTGTTCAAGCGCCATCTAC  0.402 RPM ratio (pull-down/input)
7. GATGATTGTTCTCCCAGCTGATGAATTTCTATACTCGAGTAAACAAATTTTCCTAATCTTTCTGTTCAAGCGCCATCTAC  0.435 RPM ratio (pull-down/input)
8. GATGATTGTTCTCCCAGCTGATGAATTTACTGGCTCGAGTAAACAAATTTTCCTAATCTTTCTGTTCAAGCGCCATCTAC  0.472 RPM ratio (pull-down/input)
9. GATGATTGTTCTCCCAGCTGATGAATTGACAATGTCGAGTAAACAAATTTTCCTAATCTTTCTGTTCAAGCGCCATCTAC  0.506 RPM ratio (pull-down/input)
10. GATGATTGTTCTCCCAGCTGATGAATTTTTTGTATCGAGTAAACAAATTTTCCTAATCTTTCTGTTCAAGCGCCATCTAC  0.521 RPM ratio (pull-down/input)
11. GATGATTGTTCTCCCAGCTGATGAATTGTAATACTCGAGTAAACAAATTTTCCTAATCTTTCTGTTCAAGCGCCATCTAC  0.756 RPM ratio (pull-down/input)
12. GATGATTGTTCTCCCAGCTGATGAATTTATACGTTCGAGTAAACAAATTTTCCTAATCTTTCTGTTCAAGCGCCATCTAC  0.886 RPM ratio (pull-down/input)
13. GATGATTGTTCTCCCAGCTGATGAATTGTAGTAATCGAGTAAACAAATTTTCCTAATCTTTCTGTTCAAGCGCCATCTAC  1.03 RPM ratio (pull-down/input)
14. GATGATTGTTCTCCCAGCTGATGAATTGTAATGCTCGAGTAAACAAATTTTCCTAATCTTTCTGTTCAAGCGCCATCTAC  1.07 RPM ratio (pull-down/input)
15. GATGATTGTTCTCCCAGCTGATGAATTCTGATGCTCGAGTAAACAAATTTTCCTAATCTTTCTGTTCAAGCGCCATCTAC  1.09 RPM ratio (pull-down/input)
16. GATGATTGTTCTCCCAGCTGATGAATTCTGGCCATCGAGTAAACAAATTTTCCTAATCTTTCTGTTCAAGCGCCATCTAC  1.12 RPM ratio (pull-down/input)
17. GATGATTGTTCTCCCAGCTGATGAATTGTATCCTTCGAGTAAACAAATTTTCCTAATCTTTCTGTTCAAGCGCCATCTAC  1.61 RPM ratio (pull-down/input)
18. GATGATTGTTCTCCCAGCTGATGAATTGTATCTTTCGAGTAAACAAATTTTCCTAATCTTTCTGTTCAAGCGCCATCTAC  1.68 RPM ratio (pull-down/input)
19. GATGATTGTTCTCCCAGCTGATGAATTGTATTCCTCGAGTAAACAAATTTTCCTAATCTTTCTGTTCAAGCGCCATCTAC  1.97 RPM ratio (pull-down/input)
20. GATGATTGTTCTCCCAGCTGATGAATTGTATTTCTCGAGTAAACAAATTTTCCTAATCTTTCTGTTCAAGCGCCATCTAC  2.06 RPM ratio (pull-down/input)
21. GATGATTGTTCTCCCAGCTGATGAATTAGTAGTATCGAGTAAACAAATTTTCCTAATCTTTCTGTTCAAGCGCCATCTAC  2.45 RPM ratio (pull-down/input)
22. GATGATTGTTCTCCCAGCTGATGAATTCGTTAGTTCGAGTAAACAAATTTTCCTAATCTTTCTGTTCAAGCGCCATCTAC  2.91 RPM ratio (pull-down/input)
23. GATGATTGTTCTCCCAGCTGATGAATTAATTTGCTCGAGTAAACAAATTTTCCTAATCTTTCTGTTCAAGCGCCATCTAC  3.03 RPM ratio (pull-down/input)
24. GATGATTGTTCTCCCAGCTGATGAATTTGTAATCTCGAGTAAACAAATTTTCCTAATCTTTCTGTTCAAGCGCCATCTAC  3.82 RPM ratio (pull-down/input)
25. GATGATTGTTCTCCCAGCTGATGAATTTGATGTATCGAGTAAACAAATTTTCCTAATCTTTCTGTTCAAGCGCCATCTAC  4.63 RPM ratio (pull-down/input)
26. GATGATTGTTCTCCCAGCTGATGAATTTGCTGTATCGAGTAAACAAATTTTCCTAATCTTTCTGTTCAAGCGCCATCTAC  4.72 RPM ratio (pull-down/input)
27. GATGATTGTTCTCCCAGCTGATGAATTTGTATCCTCGAGTAAACAAATTTTCCTAATCTTTCTGTTCAAGCGCCATCTAC  5.4 RPM ratio (pull-down/input)
28. GATGATTGTTCTCCCAGCTGATGAATTTGTATCATCGAGTAAACAAATTTTCCTAATCTTTCTGTTCAAGCGCCATCTAC  5.48 RPM ratio (pull-down/input)
29. GATGATTGTTCTCCCAGCTGATGAATTTGTATCTTCGAGTAAACAAATTTTCCTAATCTTTCTGTTCAAGCGCCATCTAC  5.56 RPM ratio (pull-down/input)
30. GATGATTGTTCTCCCAGCTGATGAATTTGTAGTATCGAGTAAACAAATTTTCCTAATCTTTCTGTTCAAGCGCCATCTAC  5.7 RPM ratio (pull-down/input)
31. GATGATTGTTCTCCCAGCTGATGAATTTTGTATCTCGAGTAAACAAATTTTCCTAATCTTTCTGTTCAAGCGCCATCTAC  5.89 RPM ratio (pull-down/input)
32. GATGATTGTTCTCCCAGCTGATGAATTTGTATTCTCGAGTAAACAAATTTTCCTAATCTTTCTGTTCAAGCGCCATCTAC  5.9 RPM ratio (pull-down/input)
33. GATGATTGTTCTCCCAGCTGATGAATTTGTATGCTCGAGTAAACAAATTTTCCTAATCTTTCTGTTCAAGCGCCATCTAC  6.51 RPM ratio (pull-down/input)
34. GATGATTGTTCTCCCAGCTGATGAATTTGTATACTCGAGTAAACAAATTTTCCTAATCTTTCTGTTCAAGCGCCATCTAC  7.1 RPM ratio (pull-down/input)
35. GATGATTGTTCTCCCAGCTGATGAATTGTTTGTATCGAGTAAACAAATTTTCCTAATCTTTCTGTTCAAGCGCCATCTAC  7.73 RPM ratio (pull-down/input)
